From PubChem BioAssay (EPA / NIEHS)
Several values for one entry are separate records, joined by “and”; a condition that tells them apart may be missing. Identical values can stand only once. Inconclusive results are not listed. Where a structure was tested more than once in an assay, its records may differ in their call. Activity calls are given as the source filed them. How the source made its calls, unless noted: active means hit-call score of the fitted dose curve at least 0.9, where 1 is the maximum; inactive means score below 0.9.

Columns and labels:
[1] = BSK_4H_Eotaxin3: BioMAP Diversity Plus: 4H Assay for Eotaxin 3 Biomarker Activity (AID 2283000); conditions: primary human endothelial cells (HUVEC); actives raise or lower the signal
Method in brief: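 Chemicals were added to human umbilical vein endothelium cultures, and Eotaxin-3 was quantified by ELISA at 24 h. Values were derived by bidirectional fitting with DMSO serving as negative control and activity baseline.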

[2] = target: human Peroxisome Proliferator-activated Receptor delta (PPARd), PPARD (gene 5467) (UniProt Q03181); experiment: ATG_PPARd_TRANS: Attagene TRANS-FACTORIAL HepG2 Assay for human Peroxisome Proliferator-activated Receptor delta (PPARd) (AID 2283002; active means hit-call score of the fitted dose curve at least 0.9, where 1 is the maximum)
Sequence of human Peroxisome Proliferator-activated Receptor delta (PPARd), PPARD (gene 5467) (Q03181 whole entry, looked up, the tested form may be a part): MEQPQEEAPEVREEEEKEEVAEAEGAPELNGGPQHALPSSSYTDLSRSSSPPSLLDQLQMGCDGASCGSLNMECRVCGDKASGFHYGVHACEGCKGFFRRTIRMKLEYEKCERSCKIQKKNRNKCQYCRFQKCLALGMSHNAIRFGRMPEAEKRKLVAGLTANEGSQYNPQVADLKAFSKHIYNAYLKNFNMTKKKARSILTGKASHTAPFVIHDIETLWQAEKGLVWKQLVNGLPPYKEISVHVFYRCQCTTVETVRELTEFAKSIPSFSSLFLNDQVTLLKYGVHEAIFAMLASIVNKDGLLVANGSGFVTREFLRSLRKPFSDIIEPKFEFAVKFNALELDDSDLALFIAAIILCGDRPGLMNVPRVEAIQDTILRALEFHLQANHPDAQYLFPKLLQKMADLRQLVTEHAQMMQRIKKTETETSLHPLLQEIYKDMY
Method in brief: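 Transient HepG2 transfection (multiple GAL4-UAS RTUs, chimeric receptor-Gal4); 24 h dosing; total RNA → oligo(dT) RT → PCR → 6-FAM primer extension → HpaI cut → CE. Positive direction vs DMSO.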

[3] = read-out: Intercellular Adhesion Molecule 1 (ICAM1), ICAM1 (gene 3383); experiment: BSK_3C_ICAM1: BioMAP Diversity Plus: 3C Assay for Intercellular Adhesion Molecule 1 (ICAM1) Biomarker Activity (AID 2283003); conditions: primary human endothelial cells (HUVEC); actives raise or lower the signal
Method in brief: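 ICAM-1 levels measured by ELISA after HUVEC cultures in the 3C system had been dosed for 24 h. Gain or loss of signal relative to DMSO was fitted in both directions.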

[4] = BSK_3C_Proliferation: Cell Proliferation Assessment in the BioMAP Diversity Plus: 3C Assay (AID 2283006); conditions: primary human endothelial cells (HUVEC);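 on AC50: potency may reflect either rise or fall in cell number versus DMSO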
Method in brief: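 Read-out is total protein by SRB absorbance at 560 nm, taken as a proxy for relative cell number. Primary human umbilical vein endothelium cultured below confluence was dosed for 48 h, TCA-fixed and SRB-stained; curves were fitted bidirectionally versus DMSO.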

[5] = target: Peroxisome proliferator-activated receptor gamma (Homo sapiens) (UniProt P37231); experiment: ATG_PPARg_TRANS: Attagene TRANS-FACTORIAL HepG2 Assay for human Peroxisome Proliferator-activated Receptor-gamma (PPARg) (AID 2283007; active means hit-call score of the fitted dose curve at least 0.9, where 1 is the maximum)
Sequence of Peroxisome proliferator-activated receptor gamma (Homo sapiens) (P37231 whole entry, looked up, the tested form may be a part): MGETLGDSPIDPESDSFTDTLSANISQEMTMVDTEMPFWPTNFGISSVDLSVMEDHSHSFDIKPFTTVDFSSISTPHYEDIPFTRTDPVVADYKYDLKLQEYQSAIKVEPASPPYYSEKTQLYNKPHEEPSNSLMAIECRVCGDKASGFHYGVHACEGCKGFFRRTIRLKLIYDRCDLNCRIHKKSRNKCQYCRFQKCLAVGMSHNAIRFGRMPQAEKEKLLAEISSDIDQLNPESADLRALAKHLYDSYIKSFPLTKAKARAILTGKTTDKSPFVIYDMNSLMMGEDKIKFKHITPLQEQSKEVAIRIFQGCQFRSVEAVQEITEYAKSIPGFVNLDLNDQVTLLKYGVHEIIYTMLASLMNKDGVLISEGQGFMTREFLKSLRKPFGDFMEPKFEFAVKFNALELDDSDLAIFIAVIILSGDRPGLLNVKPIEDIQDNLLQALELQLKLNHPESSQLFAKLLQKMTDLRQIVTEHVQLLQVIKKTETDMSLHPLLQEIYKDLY
Method in brief: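 HepG2 cells are transiently transfected with GAL4-UAS reporter units driven by chimeric NR-Gal4 fusions and dosed for 24 h. Reporter mRNA is quantified by RT-PCR, 6-FAM labelling, HpaI digestion and capillary electrophoresis. Induction is scored against DMSO.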

[6] = target: human RAR-related Orphan Receptor beta (RORb), RORB (gene 6096) (UniProt Q92753); experiment: ATG_RORb_TRANS: Attagene TRANS-FACTORIAL HepG2 Assay for human RAR-related Orphan Receptor beta (RORb) (AID 2283010; active means hit-call score of the fitted dose curve at least 0.9, where 1 is the maximum)
Sequence of human RAR-related Orphan Receptor beta (RORb), RORB (gene 6096) (Q92753 whole entry, looked up, the tested form may be a part): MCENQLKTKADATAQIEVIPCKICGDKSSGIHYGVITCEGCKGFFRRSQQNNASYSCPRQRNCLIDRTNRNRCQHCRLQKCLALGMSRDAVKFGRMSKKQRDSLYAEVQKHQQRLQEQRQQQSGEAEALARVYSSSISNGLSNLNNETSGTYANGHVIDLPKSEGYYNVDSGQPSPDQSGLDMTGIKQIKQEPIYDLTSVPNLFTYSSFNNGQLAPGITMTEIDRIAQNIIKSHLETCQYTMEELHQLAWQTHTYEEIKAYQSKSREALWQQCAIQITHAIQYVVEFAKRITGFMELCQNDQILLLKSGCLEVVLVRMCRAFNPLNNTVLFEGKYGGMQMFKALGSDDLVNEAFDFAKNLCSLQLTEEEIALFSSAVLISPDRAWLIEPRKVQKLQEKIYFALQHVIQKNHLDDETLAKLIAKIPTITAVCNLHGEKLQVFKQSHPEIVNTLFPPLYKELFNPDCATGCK
Method in brief: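 Readout is reporter-gene mRNA induction, detected as fluorescence after RT-PCR and capillary electrophoresis, fitted for gain of signal against DMSO controls. Transiently transfected HepG2 liver cells carrying GAL4-UAS reporter constructs were treated for 24 hours.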

[7] = target: human RAR-related Orphan Receptor gamma (RORg), RORC (gene 6097) (UniProt P51449); experiment: ATG_RORg_TRANS: Attagene TRANS-FACTORIAL HepG2 Assay for human RAR-related Orphan Receptor gamma (RORg) (AID 2283011; active means hit-call score of the fitted dose curve at least 0.9, where 1 is the maximum)
Sequence of human RAR-related Orphan Receptor gamma (RORg), RORC (gene 6097) (P51449 whole entry, looked up, the tested form may be a part): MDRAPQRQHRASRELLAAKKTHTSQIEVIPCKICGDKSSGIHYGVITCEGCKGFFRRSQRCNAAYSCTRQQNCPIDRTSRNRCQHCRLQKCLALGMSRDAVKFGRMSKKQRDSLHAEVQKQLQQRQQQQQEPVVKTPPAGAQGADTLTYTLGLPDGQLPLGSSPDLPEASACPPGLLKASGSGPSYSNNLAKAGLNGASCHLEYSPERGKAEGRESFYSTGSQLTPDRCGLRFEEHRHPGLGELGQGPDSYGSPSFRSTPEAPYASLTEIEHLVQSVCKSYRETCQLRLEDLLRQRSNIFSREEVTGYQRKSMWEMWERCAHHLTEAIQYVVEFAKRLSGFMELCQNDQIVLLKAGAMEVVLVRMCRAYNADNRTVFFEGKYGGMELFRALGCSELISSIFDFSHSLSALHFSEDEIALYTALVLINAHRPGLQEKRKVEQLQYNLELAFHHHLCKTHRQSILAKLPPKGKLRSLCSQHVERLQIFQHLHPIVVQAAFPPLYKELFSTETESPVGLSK
Method in brief: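 First, HepG2 liver cells were transfected with GAL4-UAS-driven reporter constructs and the RORg-Gal4 fusion. Next, they were treated with chemical for 24 h. Finally, reporter mRNA was quantified by RT-PCR and capillary electrophoresis, with upward activity fitted against DMSO.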

[8] = target: Retinoic acid receptor RXR-alpha (Homo sapiens) (UniProt P19793); experiment: ATG_RXRa_TRANS: Attagene TRANS-FACTORIAL HepG2 Assay for human Retinoid X Receptor alpha (RXRa) (AID 2283012; active means hit-call score of the fitted dose curve at least 0.9, where 1 is the maximum)
Sequence of Retinoic acid receptor RXR-alpha (Homo sapiens) (P19793 whole entry, looked up, the tested form may be a part): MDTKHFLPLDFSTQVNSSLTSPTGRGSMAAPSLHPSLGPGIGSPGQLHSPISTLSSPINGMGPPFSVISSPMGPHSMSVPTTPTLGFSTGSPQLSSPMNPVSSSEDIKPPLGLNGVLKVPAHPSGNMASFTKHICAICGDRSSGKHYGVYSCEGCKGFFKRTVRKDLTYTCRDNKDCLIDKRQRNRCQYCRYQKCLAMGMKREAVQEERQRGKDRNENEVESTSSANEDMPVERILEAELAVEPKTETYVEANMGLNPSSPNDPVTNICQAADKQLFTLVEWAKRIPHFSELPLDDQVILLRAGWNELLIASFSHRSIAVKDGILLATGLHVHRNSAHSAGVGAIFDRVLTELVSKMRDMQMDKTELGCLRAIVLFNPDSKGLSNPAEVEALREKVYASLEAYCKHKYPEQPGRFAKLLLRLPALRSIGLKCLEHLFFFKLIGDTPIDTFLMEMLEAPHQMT
Method in brief: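 Transient transfection of human HepG2 with multiple GAL4-UAS reporter constructs; 24 h compound exposure; total RNA isolated, reverse-transcribed, PCR-amplified, 6-FAM labelled, HpaI-cut, resolved by capillary electrophoresis. Positive-direction fit versus DMSO.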

[9] = read-out: E-selectin (Homo sapiens) (UniProt P16581); experiment: BSK_3C_Eselectin: BioMAP Diversity Plus: 3C Assay for Eselectin Biomarker Activity (AID 2283015); conditions: primary human endothelial cells (HUVEC); actives raise or lower the signal
Method in brief: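 ELISA read-out of E-selectin on endothelial monolayers after 24 h chemical treatment. Human umbilical vein primary cells served as the system, with DMSO defining baseline activity for bidirectional fitting.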

[10] = read-out: Interleukin-1 alpha (IL1a), IL1A (gene 3552); experiment: BSK_BE3C_IL1a: BioMAP Diversity Plus: BE3C Assay for Interleukin-1 alpha (IL1a) Biomarker Activity (AID 2283016); conditions: primary human bronchial epithelial cells; actives raise or lower the signal
Method in brief: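 BE3C primary human bronchial epithelium; cpd 24 h; IL-1a by ELISA; bidirectional fit vs DMSO; parallel SRB (0.1% SRB, 10% TCA fix, 560 nm) for cytotoxicity.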

[11] = read-out: Monocyte Chemoattractant Protein-1 (MCP1), CCL2 (gene 6347); experiment: BSK_3C_MCP1: BioMAP Diversity Plus: 3C Assay for Monocyte Chemoattractant Protein-1 (MCP1) Biomarker Activity (AID 2283017); conditions: primary human endothelial cells (HUVEC); actives raise or lower the signal
Method in brief: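 ELISA read-out of MCP-1 from human umbilical vein endothelial cell cultures harvested 24 h post-dosing. Gain or loss of signal was fitted relative to DMSO.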

[12] = read-out: Monocyte Chemoattractant Protein-1 (MCP1), CCL2 (gene 6347); experiment: BSK_4H_MCP1: BioMAP Diversity Plus: 4H Assay for Monocyte Chemoattractant Protein-1 (MCP1) Biomarker Activity (AID 2283018); conditions: primary human endothelial cells (HUVEC); actives raise or lower the signal
Method in brief: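 ELISA read-out of MCP-1 from human vascular endothelial primary cells taken at 24 hours after compound exposure. Activity was fitted in both directions relative to DMSO, which served as negative control.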

[13] = read-out: Human Leukocyte Antigen - DR isotype (HLADR), HLA-DRA (gene 3122); experiment: BSK_3C_HLADR: BioMAP Diversity Plus: 3C Assay for Human Leukocyte Antigen - DR isotype (HLADR) Biomarker Activity (AID 2283019); conditions: primary human endothelial cells (HUVEC); actives raise or lower the signal
Method in brief: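 ELISA readout of surface HLA-DR on human umbilical vein endothelium, taken 24 h after chemical treatment. Gain- and loss-of-signal were both fitted relative to DMSO.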

[14] = target: Retinoic acid receptor alpha (Homo sapiens) (UniProt P10276); experiment: ATG_RARa_TRANS: Attagene TRANS-FACTORIAL HepG2 Assay for human Retinoic Acid Receptor alpha (RARa) (AID 2283005; active means hit-call score of the fitted dose curve at least 0.9, where 1 is the maximum)
Sequence of Retinoic acid receptor alpha (Homo sapiens) (P10276 whole entry, looked up, the tested form may be a part): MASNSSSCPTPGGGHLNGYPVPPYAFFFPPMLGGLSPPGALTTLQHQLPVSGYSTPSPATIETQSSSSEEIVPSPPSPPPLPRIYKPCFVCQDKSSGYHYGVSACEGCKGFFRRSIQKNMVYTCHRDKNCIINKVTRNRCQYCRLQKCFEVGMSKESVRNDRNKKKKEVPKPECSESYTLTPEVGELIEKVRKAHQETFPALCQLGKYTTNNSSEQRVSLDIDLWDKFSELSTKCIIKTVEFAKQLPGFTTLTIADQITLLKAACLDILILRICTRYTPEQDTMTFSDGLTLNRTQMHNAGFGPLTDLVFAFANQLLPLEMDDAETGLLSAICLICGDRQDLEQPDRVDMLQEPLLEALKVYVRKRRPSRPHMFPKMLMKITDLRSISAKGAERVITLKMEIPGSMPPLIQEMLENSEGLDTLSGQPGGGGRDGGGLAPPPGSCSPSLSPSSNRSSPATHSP
Method in brief: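 Reporter transcripts, measured by RT-PCR with fluorescent labeling and capillary electrophoresis after 24 h dosing, reflect activity of an exogenous human RARa–GAL4 fusion in transiently transfected HepG2. Fitted for increase relative to DMSO.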

[15] = target: human Retinoic Acid Receptor gamma (RARg), RARG (gene 5916) (UniProt P13631); experiment: ATG_RARg_TRANS: Attagene TRANS-FACTORIAL HepG2 Assay for human Retinoic Acid Receptor gamma (RARg) (AID 2283009; active means hit-call score of the fitted dose curve at least 0.9, where 1 is the maximum)
Sequence of human Retinoic Acid Receptor gamma (RARg), RARG (gene 5916) (P13631 whole entry, looked up): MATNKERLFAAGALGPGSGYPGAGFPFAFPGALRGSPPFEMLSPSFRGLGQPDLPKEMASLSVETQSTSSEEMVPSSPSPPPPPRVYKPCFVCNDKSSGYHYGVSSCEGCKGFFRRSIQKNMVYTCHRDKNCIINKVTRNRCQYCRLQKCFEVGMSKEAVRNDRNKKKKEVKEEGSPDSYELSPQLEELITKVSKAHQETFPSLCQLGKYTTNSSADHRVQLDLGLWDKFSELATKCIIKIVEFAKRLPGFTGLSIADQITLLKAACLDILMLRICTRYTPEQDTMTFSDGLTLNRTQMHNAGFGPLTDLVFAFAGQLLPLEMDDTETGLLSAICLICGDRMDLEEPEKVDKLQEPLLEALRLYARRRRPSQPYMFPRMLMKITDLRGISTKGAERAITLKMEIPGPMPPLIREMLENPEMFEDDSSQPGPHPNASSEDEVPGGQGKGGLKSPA
Method in brief: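 Transient transfection of HepG2 with multi-reporter constructs, then 24 h chemical treatment. Total RNA isolated, reverse-transcribed, PCR-amplified, fluorescently labelled and resolved by capillary electrophoresis; activity scored as mRNA induction versus DMSO.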

[16] = target: human Retinoid X Receptor beta (RXRb), RXRB (gene 6257) (UniProt P28702); experiment: ATG_RXRb_TRANS: Attagene TRANS-FACTORIAL HepG2 Assay for human Retinoid X Receptor beta (RXRb) (AID 2283013; active means hit-call score of the fitted dose curve at least 0.9, where 1 is the maximum)
Sequence of human Retinoid X Receptor beta (RXRb), RXRB (gene 6257) (P28702 whole entry, looked up, the tested form may be a part): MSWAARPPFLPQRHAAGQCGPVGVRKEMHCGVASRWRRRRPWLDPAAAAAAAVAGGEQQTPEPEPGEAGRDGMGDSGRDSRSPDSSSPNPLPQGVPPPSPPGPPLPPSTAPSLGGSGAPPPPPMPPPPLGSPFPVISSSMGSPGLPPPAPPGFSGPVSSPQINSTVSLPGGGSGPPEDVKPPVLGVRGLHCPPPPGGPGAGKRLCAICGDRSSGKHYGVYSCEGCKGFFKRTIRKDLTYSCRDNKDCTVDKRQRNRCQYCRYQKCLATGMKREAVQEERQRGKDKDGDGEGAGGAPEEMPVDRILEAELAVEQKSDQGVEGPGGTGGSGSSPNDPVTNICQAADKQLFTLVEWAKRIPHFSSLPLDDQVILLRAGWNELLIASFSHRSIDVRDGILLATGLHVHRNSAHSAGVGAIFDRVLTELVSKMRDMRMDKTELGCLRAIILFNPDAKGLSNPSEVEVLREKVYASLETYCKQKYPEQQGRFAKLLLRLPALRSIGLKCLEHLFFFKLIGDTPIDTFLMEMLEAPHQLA
Method in brief: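 Transfect HepG2 with GAL4-UAS multi-reporter constructs (chimeric NR-Gal4, TRANS format); dose compound 24 h; isolate RNA, RT-PCR, FAM primer extension, HpaI digest; quantify by capillary electrophoresis; positive direction vs DMSO.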

[17] = target: Nuclear receptor subfamily 1 group I member 2 (Homo sapiens) (UniProt O75469); experiment: ATG_PXR_TRANS: Attagene TRANS-FACTORIAL HepG2 Assay for human Pregnane X Receptor (PXR) (AID 2283008; active means hit-call score of the fitted dose curve at least 0.9, where 1 is the maximum)
Sequence of Nuclear receptor subfamily 1 group I member 2 (Homo sapiens) (O75469 whole entry, looked up, the tested form may be a part): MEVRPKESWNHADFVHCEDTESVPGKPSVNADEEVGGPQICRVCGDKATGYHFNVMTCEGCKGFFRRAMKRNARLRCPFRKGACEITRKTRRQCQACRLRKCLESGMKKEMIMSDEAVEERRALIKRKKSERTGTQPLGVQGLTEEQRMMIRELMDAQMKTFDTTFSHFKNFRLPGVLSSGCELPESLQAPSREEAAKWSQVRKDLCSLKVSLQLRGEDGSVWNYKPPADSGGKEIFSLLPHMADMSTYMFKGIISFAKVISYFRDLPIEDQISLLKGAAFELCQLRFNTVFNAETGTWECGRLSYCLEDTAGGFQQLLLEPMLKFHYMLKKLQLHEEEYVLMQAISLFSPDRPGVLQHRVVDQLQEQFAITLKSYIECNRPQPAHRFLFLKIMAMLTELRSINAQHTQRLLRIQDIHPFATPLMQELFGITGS
Method in brief: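 HepG2 cells transiently transfected with GAL4-UAS reporter units and PXR-Gal4 chimera, exposed 24 h. Reporter mRNA quantified by RT-PCR, fluorescent labelling, HpaI digestion and capillary electrophoresis; gain of signal vs DMSO.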

[18] = target: human Thyroid Receptor alpha (THRa1), THRA (gene 7067) (UniProt P10827); experiment: ATG_THRa1_TRANS: Attagene TRANS-FACTORIAL HepG2 Assay for human Thyroid Receptor alpha (THRa1) (AID 2283014; active means hit-call score of the fitted dose curve at least 0.9, where 1 is the maximum)
Method in brief: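 Reporter transcript induction, read by capillary electrophoresis of 6-FAM-labelled RT-PCR products, reflects activity of a transfected THRa1-Gal4 fusion in HepG2 liver cells. Cells were dosed for 24 h; activity was fitted in the positive direction against DMSO.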

Measured: AC50

Sequence of E-selectin (Homo sapiens) (P16581 whole entry, looked up): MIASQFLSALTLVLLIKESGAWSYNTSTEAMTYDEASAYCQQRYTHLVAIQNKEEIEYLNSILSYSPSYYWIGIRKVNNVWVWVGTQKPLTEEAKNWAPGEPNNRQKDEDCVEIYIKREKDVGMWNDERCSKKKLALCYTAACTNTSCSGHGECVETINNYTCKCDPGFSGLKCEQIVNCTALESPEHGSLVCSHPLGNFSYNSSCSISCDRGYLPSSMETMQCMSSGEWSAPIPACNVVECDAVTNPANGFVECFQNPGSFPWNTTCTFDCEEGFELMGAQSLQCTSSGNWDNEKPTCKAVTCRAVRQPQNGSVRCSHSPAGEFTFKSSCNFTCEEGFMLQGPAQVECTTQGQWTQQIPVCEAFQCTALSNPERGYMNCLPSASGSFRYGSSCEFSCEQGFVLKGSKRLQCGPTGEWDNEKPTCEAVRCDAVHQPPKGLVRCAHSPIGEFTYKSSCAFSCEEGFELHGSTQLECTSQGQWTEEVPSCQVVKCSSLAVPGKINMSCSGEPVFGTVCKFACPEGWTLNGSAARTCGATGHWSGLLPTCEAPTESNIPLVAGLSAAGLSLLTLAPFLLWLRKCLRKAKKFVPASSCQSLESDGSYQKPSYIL

O=C(O)C(F)(F)C(F)(F)C(F)(F)F
not listed: [14] | [15] | [16] | [17] | [18]
inactive: all other assays above

CCCCOCCOCCOC(=O)CCCCC(=O)OCCOCCOCCCC
not listed: [6] | [8] | [17] | [18]
inactive: all other assays above

C=CC(=O)OCC(F)(F)C(F)(F)C(F)(F)C(F)(F)COC(=O)C=C
active: [1] 20 µM and 18 µM | [3] 47.1 µM and 48.3 µM | [4] 9.61 µM and 8.46 µM | [5] 37.8 µM | [16] 1.1 µM | [9] 35.8 µM and 38.1 µM | [10] 20.2 µM and 25.4 µM | [11] 33.8 µM and 22.1 µM | [12] 49.4 µM and 49 µM | [13] 17.2 µM and 18.1 µM
inactive: [2] | [17] | [7] | [8] | [18]

O=S(=O)(OCCOC(F)(F)F)C(F)(F)F
not listed: [6] | [7] | [14] | [17] | [18]
inactive: all other assays above

O=C(CC(=O)C(F)(F)C(F)(F)F)C(F)(F)F
active: [5] 76.1 µM and 61.2 µM | [11] 30 µM and 21.7 µM
not listed: [6] | [7] | [14] | [17] | [18]
inactive: all other assays above

FC(F)(F)C(F)(F)C(F)(F)C(F)(F)C(F)(F)C(F)(F)CCS
not listed: [6] | [14] | [15] | [16]
inactive: all other assays above

O=S(=O)(O)C(F)(F)C(F)(F)C(F)(F)C(F)(F)C(F)(F)C(F)(F)C(F)(F)F
active: [5] 33.4 µM and 33.2 µM
not listed: [2] | [17] | [18]
inactive: all other assays above

FC(F)(I)C(F)(F)C(F)(F)C(F)(F)I
active: [1] 52.2 µM and 47.2 µM and 45.6 µM | [3] 39.6 µM and 45.6 µM and 52.7 µM | [4] 49.8 µM and 52.8 µM and 49.4 µM | [5] 48.6 µM | [9] 49 µM and 50.6 µM and 53.6 µM | [10] 47.5 µM and 46 µM and 45 µM | [11] 44.5 µM and 49 µM and 51.6 µM | [12] 45.6 µM and 19.3 µM | [13] 50.2 µM and 46.5 µM and 59 µM
inactive: [17] | [7] | [16] | [12]
